Mdm2 MdmX PPI – inhibitors of human Mdm2-MdmX association, primary screen, cell-based, luminescence, split luciferase, SaOS-2, uHTS. Protein Mdm4 (Homo sapiens) + E3 ubiquitin-protein ligase Mdm2 (Homo sapiens), …. SaOS-2 split-luciferase Mdm2/MdmX complementation. inhibition, % at 8 µM. 3% of 330,000 active. AID 485346, 2010;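 active = inhibition of at least 50% at 8 µM in the primary screen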
Target sequence (O15151 whole entry, looked up): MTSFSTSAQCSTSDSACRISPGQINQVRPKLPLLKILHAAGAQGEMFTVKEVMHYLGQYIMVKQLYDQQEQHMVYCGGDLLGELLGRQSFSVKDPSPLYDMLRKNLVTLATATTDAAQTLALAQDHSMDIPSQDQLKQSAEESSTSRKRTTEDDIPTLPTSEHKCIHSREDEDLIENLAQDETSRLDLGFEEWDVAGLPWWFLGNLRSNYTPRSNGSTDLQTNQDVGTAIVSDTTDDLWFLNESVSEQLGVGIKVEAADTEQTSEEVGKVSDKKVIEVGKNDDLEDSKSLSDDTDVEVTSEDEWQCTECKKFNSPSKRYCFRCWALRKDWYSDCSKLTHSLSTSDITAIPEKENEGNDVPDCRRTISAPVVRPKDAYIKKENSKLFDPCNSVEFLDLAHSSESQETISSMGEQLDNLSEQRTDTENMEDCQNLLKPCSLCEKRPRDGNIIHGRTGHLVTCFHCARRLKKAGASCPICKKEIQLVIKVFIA
Target sequence (Q00987 whole entry, looked up): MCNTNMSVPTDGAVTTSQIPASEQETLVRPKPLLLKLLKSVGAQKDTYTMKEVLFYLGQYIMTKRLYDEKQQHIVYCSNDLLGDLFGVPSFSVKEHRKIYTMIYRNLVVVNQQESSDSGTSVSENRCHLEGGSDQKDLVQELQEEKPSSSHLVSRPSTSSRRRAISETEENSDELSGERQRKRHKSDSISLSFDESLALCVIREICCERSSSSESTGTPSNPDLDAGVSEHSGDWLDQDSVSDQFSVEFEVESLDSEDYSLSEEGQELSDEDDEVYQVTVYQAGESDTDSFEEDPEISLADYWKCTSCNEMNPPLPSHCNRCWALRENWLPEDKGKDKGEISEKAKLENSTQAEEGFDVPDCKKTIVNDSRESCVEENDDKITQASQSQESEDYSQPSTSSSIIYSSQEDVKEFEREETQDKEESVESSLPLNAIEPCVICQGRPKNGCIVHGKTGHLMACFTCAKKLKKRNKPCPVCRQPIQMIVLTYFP
Calb FLC – C. albicans growth inhibition with fluconazole, primary screen, CaCi-2 strain, Alamar Blue fluorescence | growth inhibition, % (no concentration beside the values) | C. albicans CaCi-2 (fluconazole-resistant clinical isolate) + fluconazole, 48 h | 0.57% of 300,000 active;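 active = growth inhibition above about 58% in most replicates, limit read from the data, passing the limit was not always enough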;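 note: all wells also contain fluconazole at 8 µg/ml as a sub-toxic cotreatment; 0% = median of DMSO wells and 100% = median of geldanamycin control wells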
MPTP block – mitochondrial permeability transition pore inhibitors, primary screen, biochemical, isolated mouse mitochondria, absorbance | Ca2+ swelling absorbance, 30 min | inhibition, % at 10 µM | 1.4% of 360,000 active | AID 602449, 2012;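 active = inhibition of 50% or more, scaled per plate between neutral and stimulator controls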;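 note: 0% = DMSO wells given calcium and 100% = 1 mM EGTA wells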
Beta apoptosis – inhibitors of cytokine-induced beta cell apoptosis, primary screen, luminescence; 0.8% of 300,000 active; protection from apoptosis, % (concentration not given with the values); INS-1E cytokine-induced death, ATP luminescence, 48 h; percent of positive-control rescue, neutral wells zero;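 active = Every replicate reaches about 75%, or at least half do and their mean reaches it too, limit read from the data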;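 note: 0% = cytokine-treated negative control wells and 100% = positive control rescue; higher means more ATP so stronger rescue from cytokine killing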
SKKanGAS inh – S. pyogenes SKKanGAS growth inhibitors in kanamycin, primary screen, streptokinase expression inhibitor project, SKKanGAS strain, BacTiter-Glo luminescence | 6 h | inhibition, % at 7.5 µM | 1.3% of 300,000 active | AID 1662, 2009;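 active = mean replicate score, as percent of positive control median, at least 50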;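 note: strain carries kanamycin resistance gene driven by streptokinase promoter and grows in 40 µg/ml kanamycin; loss of luminescence reflects streptokinase promoter inhibition or plain growth inhibition; 0% = median of DMSO wells and 100% = positive control at its reference dose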
CSC inhib – cancer stem cell viability inhibitors, primary screen, luminescence | cancer stem cell-like cells viability | inhibition, % at 7.5 µM | 1.1% of 300,000 active | AID 2717, 2010; in the data active = inhibition above about 75%; tested in HMLE shEcad cells
Rh123 counter – fluorescence retest of MPTP screen hits in isolated mitochondria, single concentration; shares compounds with MPTP block; membrane potential, Rhodamine 123 fluorescence; inhibition, % at 10 µM; 78% of 5,000 active; AID 624504, 2012; in the data active = inhibition above about 22%;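 note: 0% = DMSO vehicle and 100% = positive control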
MPTP abs DR – mitochondrial permeability transition pore inhibitors, dose response, biochemical, absorbance, uHTS hits; shares compounds with MPTP block; isolated mitochondria swelling; IC50, µM; 58% of 780 active; AID 651561, 2012; in the data active = IC50 below about 20 µM
MPTP cs DR – fluorescent counter-screen in isolated mitochondria, dose response, counter-screen for MPTP inhibitor project, biochemical, fluorescence, uHTS hits. AID 651564, 2012. 49% of 780 active. IC50, µM. isolated mitochondria counterscreen, fluorescence read-out. shares compounds with MPTP block; in the data active = IC50 below about 80 µM
Starred values were filed as active, the others as inactive; i = inactive; u = inconclusive; x = not tested or not shown. Hits are enriched below; roughly 5.4% of the tested compounds scored in any of these assays.

SMILES	Mdm2 MdmX PPI	Calb FLC	MPTP block	Beta apoptosis	SKKanGAS inh	CSC inhib	Rh123 counter	others
CCCCn1c(N)c(-c2nc3ccccc3s2)c2c([N+](=O)[O-])nn(CC)c(=O)c21	38.7	22.6	92.2*	5.3	6.5	-4.6	-5.2	MPTP abs DR=19.8*;MPTP cs DR=18.4*
NC(=O)c1ccccc1NS(=O)(=O)c1cccs1	13.1	-4.7	-4.3	-3.4	0.8	-10.9	x
Nc1cc(=O)nc(SCC(=O)N(C2CCCCC2)C2CCCCC2)n1-c1ccccc1	-26.7	2.9	64.1*	-2.3	29.0	-1.2	-11.9	MPTP abs DR=>100;MPTP cs DR=>80
CC(C)OC(=O)c1cccc(-c2ccc(C=O)o2)c1	-43.1	53.6	-2.6	-6.9	-1.7	-6.5	x
O=C(CCCCN1CCCCC1)c1ccc2c(c1)Cc1ccccc1-2	0.7	0.9	94.7*	44.2	13.4	-9.1	81.2*
COc1c(OC(C)=O)ccc(/C=C/c2ccc3ccccc3n2)c1[N+](=O)[O-]	-210.5	-3.8	28.3	-3.3	-1.5	68.4	x
Cc1ccc(NNC(=O)C(O)(c2cccc(C(F)(F)F)c2)c2cccc(C(F)(F)F)c2)cc1	4.3	69.3	71.6*	3.0	28.8	98.9*	68.7*
COc1cnn(C(C)(C)C)c(=O)c1Cl	-30.4	-8.7	-1.2	-3.0	1.7	-10.5	x
CCNc1nc(NC(C)C)nc(SCCOC(=O)c2ccccc2)n1	19.0	40.8	5.9	4.6	-0.1	-4.5	x
O=C(Nc1cc(C(F)(F)F)cc(C(F)(F)F)c1)c1ccc(Cn2cc(C(F)(F)F)ccc2=O)cc1	21.8	1.4	72.3*	52.5	4.7	-9.4	24.9*
CCCCn1c(N)c(N(CC)C(=O)Cc2ccc(S(=O)(=O)N3CCOCC3)s2)c(=O)[nH]c1=O	0.5	-8.5	1.3	x	-9.4	-8.2	x
Brc1ccc2[nH]c3c(NCc4ccccn4)ncnc3c2c1	30.3	5.4	57.4*	0.1	6.3	46.5	71.6*
CC(=C/c1ccccc1)/C=N/NC(=O)c1nnn(-c2nonc2N)c1CN1CCC(C)CC1	-10.6	0.0	0.4	17.5	17.8	-2.9	x
COc1ccccc1CCNCc1ccc(OC)c(OCc2ccccc2)c1	39.2	-3.9	12.1	44.8	-2.4	-2.9	x
CN(C)CCNC(=O)Nc1ccc(Cl)c(Cl)c1	29.4	-5.2	71.0*	-4.1	5.4	5.9	94.3*
Fc1ccccc1CN1CCCN(C(=S)Nc2cccc(Cl)c2)C1	2.1	-6.6	92.3*	-0.2	3.3	5.9	76.1*
c1ccc(CNc2ncnc3scc(-c4cccs4)c23)nc1	23.7	-20.9	72.2*	21.4	-3.3	-13.2	57.4*
CN(C)CCCNC(=O)CCc1nc2ccccc2c(=O)[nH]1	16.9	-14.0	73.5*	-3.0	-2.2	-5.7	5.5	MPTP abs DR=>100;MPTP cs DR=>80
CCOc1ccc2nc(N3C(=O)/C(=C/c4ccccc4)NC3=S)sc2c1	-43.3	92.1*	84.0*	14.6	99.6*	x	15.4
COc1ccccc1CCNC(=O)Nc1cccc([N+](=O)[O-])c1	12.2	-24.9	68.1*	-1.0	-13.2	9.0	77.1*
O=C1CC(c2cccnc2)c2cc3c(cc2N1)OCCO3 (configuration not stated)	0.9	0.8	1.7	1.8	-3.6	-2.3	x
Cc1ccc(S(=O)(=O)N/N=C/c2cc([N+](=O)[O-])ccc2O)cc1[N+](=O)[O-]	8.7	-2.7	72.0*	1.9	4.6	12.8	60.4*
FC(F)(F)c1cccc(NC(=S)NCc2ccccc2)c1	30.3	-62.0	105.8*	-0.9	28.5	6.9	114.5*
CC(Oc1ccc([N+](=O)[O-])cc1)C(=O)NCCCN1CCOCC1 (configuration not stated)	9.5	2.9	-0.1	0.7	-0.9	7.9	x
Cc1cccc(C)c1OCC(O)CN1CCC(CN2C(=O)c3cccc4cccc(c34)C2=O)CC1 (configuration not stated)	43.9	22.2	62.2*	25.7	u	-4.5	11.2
SMILES	Mdm2 MdmX PPI	Calb FLC	MPTP block	Beta apoptosis	SKKanGAS inh	CSC inhib	Rh123 counter	others
CCOC(=O)c1nn(-c2ccccc2C)c(=O)cc1OCC(=O)N1CCN(c2ccccc2)CC1	-10.5	-4.9	-0.4	0.8	-2.0	2.2	x
Cc1ccccc1N1CCN(S(=O)(=O)c2nnc(NC(=O)CC(C)C)s2)CC1	-3.9	-4.5	2.2	-7.1	3.2	6.0	x
O=C(Nc1ccccc1)Nc1ncc([N+](=O)[O-])s1	-26.0	u	87.6*	x	-10.7	x	81.9*
Cn1cc(CNC(=O)CC2C(=O)NCCN2CC(C)(C)C)cn1 (configuration not stated)	3.4	-3.7	-0.4	-4.3	-0.3	3.0	x
CCc1nc(N)c(C#N)c(-c2cccnc2)c1C	18.2	14.3	0.3	-5.0	x	6.2	x
O=[N+]([O-])c1cccc(Oc2ncccc2[N+](=O)[O-])c1	x	x	-1.1	x	x	x	x
COc1ccc(C(=O)N/N=C(\N)c2cc3ccccc3oc2=O)cc1	7.7	7.2	-2.6	-0.3	-2.7	x	x
CC(NC(=O)/C=C/c1ccc(Br)cc1)c1ccc(Cl)cc1 (configuration not stated)	16.8	-2.7	77.6*	0.7	-5.3	10.1	84.0*
CC1CCCN(CCC(=O)Nc2ccc(Br)cc2)C1 (configuration not stated)	-15.8	-7.3	-0.1	0.0	7.0	-3.7	x
Cc1cccc(C(=O)Oc2ccccc2/C=N/Nc2ccc([N+](=O)[O-])cc2)c1	x	x	67.0*	14.7	x	33.5	77.5*
Cc1cccc2c1-c1sc(C(=O)Nc3cccc([N+](=O)[O-])c3C)cc1CO2	16.6	3.0	75.2*	13.2	18.3	37.4	67.7*
Cc1nc2ccccc2c2oc(C(=O)NCc3ccc4c(c3)OCO4)cc12	10.9	8.4	63.2*	9.9	-0.7	-4.4	30.7*

From PubChem BioAssay
